Screening results (PubChem)
Sm TGR inh = S. mansoni TGR enzyme inhibition | Potency, µM (titrated, usually from 114 µM), for the others: at the highest dose activity change, negative = inhibition, actives largely listed as inhibitors | Q962Y6 | AID 485364 | hit rate 3% among 360,000 | purified TGR, DTNB reduction, TNB absorbance 405 nm; also: potency is read from the fitted curve at half-maximal effect; nearly all actives have a fitted effect of over 60% in size
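First, TGR (20 nM dispensed) and NADPH were mixed with compound. Second, a 15 min room-temperature incubation followed. Third, further NADPH and then DTNB were added to start the reaction. Finally, TNB absorbance was monitored kinetically.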
Pf growth 96h = P. falciparum growth inhibition at 96 hours; Potency, µM (series often up to 28.7 µM), for inactives: at the top dose activity change, negative = inhibition, hits mostly inhibitors; AID 504834; P. falciparum luciferase reporter growth, 96 h; hit rate 6.9% among 320,000; also: potency is read from the fitted curve at half-maximal effect
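Infected RBCs, 2% Hct / 0.05% parasitemia final; luciferase-reporter P. falciparum; cpd 96 h, 37 C, 5% CO2; luciferase detection reagent; luminescence.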
HCMV inh = inhibitors of human cytomegalovirus. HFF cells, HCMV-luciferase reporter, 72 h; stronger effect = lower value. activity change, negative = inhibition, % at 57.5 µM. hit rate 4.5% among 410,000; in the data active = activity change below about -60%; inconclusive = no clear call, values can overlap the other calls; inactive = above about -39%
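Steps: HFFs plated, 16 h 37C; compounds added; HCMV-luciferase added to MOI 1 PFU/cell; 72 h 37C; OneGlo reagent, 5 min room temperature; luminescence read, normalized to controls.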
Pf growth 48h = P. falciparum growth inhibition at 48 hours (one generation) | Potency, µM (doses to about 28.7 µM), for the others: top-dose activity change, negative = inhibition, hits mostly inhibitors | hit rate 5.9% among 310,000 | P. falciparum luciferase growth in erythrocytes, 48 h; also: potency is read from the fitted curve at half-maximal effect
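Erythrocytes infected with P. falciparum carrying an integrated firefly luciferase reporter (2% hematocrit, 0.1% parasitemia final) were exposed to compounds in RPMI 1640 with 0.5% Albumax at 37 C, 5% CO2. Growth inhibition was scored as reduced luminescence.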
FBPA Giardia inh = blocks Giardia fructose-bisphosphate aldolase activity. A8B2U2. purified Giardia FBPA. Potency, µM (doses to about 59.6 µM), without a hit: top-dose activity, negative = inhibition, most hits filed as inhibitors. hit rate 0.71% among 290,000. AID 2451; also: potency is read from the fitted curve at half-maximal effect; nearly all actives have a fitted effect of over 55% in size
Target sequence (A8B2U2 whole entry, looked up): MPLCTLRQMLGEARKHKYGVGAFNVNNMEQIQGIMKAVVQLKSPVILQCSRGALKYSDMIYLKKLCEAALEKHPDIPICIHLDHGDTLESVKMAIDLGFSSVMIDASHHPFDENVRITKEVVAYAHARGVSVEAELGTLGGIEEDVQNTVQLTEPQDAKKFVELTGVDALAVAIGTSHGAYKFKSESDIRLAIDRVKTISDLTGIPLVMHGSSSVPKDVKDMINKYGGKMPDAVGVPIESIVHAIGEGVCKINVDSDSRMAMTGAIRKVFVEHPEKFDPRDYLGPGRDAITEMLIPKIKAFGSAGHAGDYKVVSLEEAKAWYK
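Giardia FBPA (40 nM reagent) was preincubated 10 min at RT with compound (up to 57.5 uM final), then substrate plus GAPDH/TPI/NAD/arsenate coupling system with diaphorase/resazurin was added; resorufin fluorescence (525/598 nm) was read after 20 min.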
Active calls of the source: *; ? = inconclusive; / = no result shown; [ ] = another dose, or the depositor's remark. Only some compounds are listed: those with a hit (about 14% of all), similar ones and a draw of the others. Unless noted, calls follow the shape of the dose curve; as a rule, active = well fitted curve in the direction sought with a large enough effect; inconclusive = small, poorly fitted or top-dose-only effect, or another doubt; inactive = no such curve, though single readings can be large; an effect the other way counts as inactive or inconclusive. % is scaled to controls: 0 for no effect and ±100 for the full control effect.

SMILES	Sm TGR inh	Pf growth 96h	HCMV inh	Pf growth 48h	FBPA Giardia inh
Cc1ccc2occ(C(c3nnnn3C3CCCC3)N3CCN(C(=O)c4ccco4)CC3)c(=O)c2c1 (stereo not drawn)	17.8µM*	?	-27.9	?	-0.3%
COC(=O)[C@]12CCCCC=C1N(Cc1ccccc1)C(=O)[C@H](CC(=O)NCc1cccc3ccccc13)C2	/	/	0.9	/	/
CC1(C)C(=O)OC(c2cccs2)C(C)(C)C1=O (stereo not drawn)	0.3%	1.85µM*	15.0	3.1%	1.0%
Cc1cc(C)c(C)c(S(=O)(=O)NCCCn2ccnc2)c1C	-2.1%	6.57µM*	-2.2	?	-4.3%
OC[C@H]1O[C@@H](c2nc3ccc(-c4nc(-c5ccc(Br)cc5)no4)cc3[nH]2)C[C@@H]1O	/	/	-20.2	/	/
CC(=O)Nc1sc2c(c1C(c1ccccn1)N1CCCC1)CCCC2 (stereo not drawn)	-1.8%	10.4µM*	-27.1	9.28µM*	-25.2%
Cc1cccc(OCC(=O)Nc2c(C(=O)N3CCN(c4ccccc4F)CC3)oc3ccccc23)c1	0.6%	/	-15.3	/	/
CC(=O)c1ccc(N2CCN(C(=O)c3nn(Cc4ccccc4)c(=O)c4ccccc34)CC2)cc1	-0.5%	-4.2%	4.8	3.7µM*	0.5%
CCN(Cc1cccc(OC)c1)CC1CCCN(CCc2cccc(OC)c2)C1 (stereo not drawn)	3.6%	?	-19.3	?	10.6%
Cn1nnnc1Sc1ccc([N+](=O)[O-])cc1Cl	-15.0%	15.3%	?	?	1.6%
Cc1ccc2c(CN3CCN(c4ccc(Cl)cc4)CC3)cc(=O)oc2c1	-3.0%	/	36.3	/	/
CCOC(=O)c1csc(NC(=O)c2ccccc2)n1	0.3%	166.6%	77.1	/	0.3%
O=C(C1=C(O)C(=O)N(Cc2ccco2)C1c1cccc(O)c1)c1ccco1 (stereo not drawn)	?	-8.8%	-12.3	25.8%	-18.8%
O=S(=O)(NCC(c1ccco1)N1CCCCC1)c1ccccc1C(F)(F)F (stereo not drawn)	-25.9%	?	-26.0	?	/
CCOC(=O)C1CCCN(c2ncnc3c2oc2ccccc23)C1 (stereo not drawn)	-29.4%	56.4%	36.3	49.5%	-5.6%
CN(CC(=O)Nc1ccccc1Cl)C(=O)Cn1cc(C(F)(F)F)cc(Cl)c1=O	7.4%	30.4%	-20.7	53.9%	/
Cc1c(NCc2nc3ccccc3[nH]2)c(=O)n(-c2ccccc2)n1C	-1.8%	13.1µM*	14.2	21.4%	-2.3%
Cc1cc(C)c(C(=O)Nn2c(C)nc3ccccc3c2=O)cc1C	-18.2%	21.0%	-39.7	-25.2%	8.9%
CC1CN(C(=O)C2(C)CC2(Cl)Cl)CC(C)O1 (stereo not drawn)	2.5%	?	-20.4	-3.3%	-2.6%
COc1ccc(Br)c(C(=O)Nc2cc3c(cc2N2CCOCC2)n(C)c(=O)n3C)c1	1.7%	/	22.2	/	/
C/C(=N\NC(=O)c1ccco1)c1ccc(NC(=O)c2ccccc2)cc1	4.2%	13.1µM*	88.6	325.1%	-11.9%
CCCCCCC(=O)Oc1cccc(C2=CC(=O)CC(C)(C)C2=O)c1	/	/	0.0	/	/
CCOC(=O)c1sc2nc(N3CCOCC3)c3c(c2c1N)CCCC3	2.0%	1.04µM*	-9.8	28.3%	0.7%
Cc1nc(C(C)NC(=O)c2ccc(OC3CCN(Cc4ccccn4)CC3)cc2)c(C)s1 (stereo not drawn)	-23.0%	11.9%	0.0	?	/
Cc1ccc(NC(=O)Cn2nnc3ccccc32)cc1	-0.7%	-24.2%	142.9	96.2%	5.1%
SMILES	Sm TGR inh	Pf growth 96h	HCMV inh	Pf growth 48h	FBPA Giardia inh
Cc1nn(CC(=O)O)c(C)c1C	0.0%	/	-89.8*	6.6%	7.9%
c1csc(CNc2ccc3c(c2)OCCO3)c1	31.2%	125.4%	-86.1*	221.7%	?
O=C(OCC(=O)c1ccc(Cl)cc1Cl)c1ccccn1	/	/	-19.1	/	/
CCNS(=O)(=O)c1ccc(CCC(=O)Nc2ccc3c(c2)OCCO3)cc1	-0.2%	?	-9.4	9.28µM*	-0.4%
O=C(Nc1nc2ccccc2[nH]1)C1CC(=O)N(c2ccc3c(c2)OCCO3)C1 (stereo not drawn)	-3.5%	8.28µM*	4.7	5.5%	-7.3%
CCc1ccc(-n2c3nc(=O)[nH]c(=O)c-3cc3c(C)nn(-c4ccccc4)c32)cc1	-3.1%	/	-23.2	/	/
O=C(CSc1nnc(NC(=O)C2CC(=O)N(c3ccccc3)C2)s1)NCc1ccco1 (stereo not drawn)	44.7µM*	?	13.5	-2.2%	-11.0%
CCN(CC)CCCN(C(=O)c1ccco1)c1nc(-c2ccc(Cl)cc2)cs1	2.5%	?	35.0	1.47µM*	?
N#Cc1nc(COc2ccccc2F)oc1NCCCn1ccnc1	25.1µM*	11.8%	-16.3	17.0%	1.7%
CCCCn1c(N)c(N(CCOC)C(=O)c2ccc(-n3c(C)ccc3C)cc2)c(=O)[nH]c1=O	39.8µM*	-6.5%	?	?	/
CCOC(=O)N1CCc2c(sc3c2c(=O)n(Cc2ccccc2)c(=O)n3Cc2c(F)cccc2Cl)C1	1.7%	/	-68.1*	/	/
CC(C)C(=O)Nc1nnc(NC(=S)Nc2ccccc2)s1	25.1µM*	11.7µM*	61.4	6.5%	5.4%
CC1(C)CC(=O)c2sc(N3CCCCC3)nc2C1	2.0%	259.6%	14.6	89.8%	-0.9%
COc1ccccc1NC(=O)CSc1nc2ccccc2cc1Cc1ccccc1	-10.7%	?	-34.5	?	-8.4%
O=C(COc1ccc2ccccc2c1)Nc1ccncc1	14.0%	?	-99.7*	1.4%	4.4%
CCCN1Cc2cc(OC)ccc2-c2ccccc2S1(=O)=O	/	/	-9.2	/	/
O=C(c1cccc(S(=O)(=O)N2CCc3ccccc32)c1)N1CCN(c2ccccc2)CC1	39.8µM*	10.4µM*	?	?	/
C[C@H](CO)N1C[C@H](C)[C@@H](CN(C)Cc2ccc(C(=O)O)cc2)OCCCC[C@H](C)Oc2ccc(NC(=O)CCC(F)(F)F)cc2C1=O	/	/	15.1	/	/
Cc1ccccc1N1CC(C(=O)O)CC1=O (stereo not drawn)	0.1%	?	-84.9*	-15.1%	-2.0%
CNS(=O)(=O)/C=C/c1ccccc1	-2.6%	19.2%	-72.0*	34.3%	1.6%
COc1cccc(C(C2=C(O)CC(C)(C)CC2=O)C2C(=O)CC(C)(C)CC2=O)c1 (stereo not drawn)	?	11.2%	-65.3*	7.1%	7.9%
